The whole screen tested about 360,000 compounds, of which about 1,400 (0.39%) were called active. Shown is part of a subset that was picked to be rich in actives. Values without a mark were called inactive.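 Rule for the calls: active = activation above its plate's cutoff, the mean activation of sample wells plus 3 SD; inactive = the rest.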
target: Muscarinic acetylcholine receptor M4 (Homo sapiens) (UniProt P08173); experiment: human M4 muscarinic receptor positive allosteric modulators, primary screen, CHO-K1 cells, Fluo-8 calcium fluorescence (AID 624126); settings: CHO-K1 hM4/Gqi5, Fluo-8 calcium fluorescence, ACh EC20; at 3 µM; hits give high values; 0% = ACh EC20, 100% = maximal ACh
Sequence (P08173 whole entry, looked up): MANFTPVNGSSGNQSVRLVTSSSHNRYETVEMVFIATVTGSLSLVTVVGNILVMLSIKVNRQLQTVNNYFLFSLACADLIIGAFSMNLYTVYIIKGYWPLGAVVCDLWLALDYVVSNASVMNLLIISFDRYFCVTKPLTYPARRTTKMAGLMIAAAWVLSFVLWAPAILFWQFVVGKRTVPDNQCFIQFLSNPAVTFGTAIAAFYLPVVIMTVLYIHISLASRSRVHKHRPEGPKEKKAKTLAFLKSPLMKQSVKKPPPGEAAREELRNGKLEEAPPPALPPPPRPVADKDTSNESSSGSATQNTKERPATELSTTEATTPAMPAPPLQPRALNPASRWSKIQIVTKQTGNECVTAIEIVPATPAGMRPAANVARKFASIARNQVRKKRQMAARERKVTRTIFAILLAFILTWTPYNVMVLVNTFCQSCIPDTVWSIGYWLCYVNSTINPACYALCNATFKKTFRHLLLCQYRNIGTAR

Row | SMILES | activation
1 | CCN1CCC2(CCN(Cc3cn[nH]c3-c3ccc(OC)c(F)c3)C2)C1 (stereo unspecified) | 16.5%
2 | Cc1ccccc1C(=O)NNC(=O)CN1C(=O)c2ccccc2C1=O | 9.49%
3 | Cn1c2ccccc2c(=O)c2c(=O)n(Cc3ccco3)c(COc3ccccc3)nc21 | 21.8% (active)
4 | CC1CN(CCCOc2ccccc2-c2ccccc2)CC(C)O1 (stereo unspecified) | -4.17%
5 | COC(=O)c1ccccc1NC(=O)Cn1nc(C(F)(F)F)c2c1CCC2 | -1.81%
6 | O=C(COC(=O)c1ncc(Cl)c(Cl)c1Cl)NCc1ccccc1 | 16.7%
7 | Cc1ccc(C(C(=O)NCc2ccco2)N(CC2CCCO2)C(=O)Cn2nnc3ccccc32)cc1 (stereo unspecified) | 4.26%
8 | S=C(NCc1ccc(Cl)cc1)NC12CC3CC(CC(C3)C1)C2 | -13.6%
9 | Cc1cc(OC(C)C(=O)Nc2ccc(S(=O)(=O)Nc3onc(C)c3C)cc2)cc(C)c1Cl (stereo unspecified) | -0.5%
10 | COc1cccc(C2=CC(=O)C[C@H](c3ccc(F)cc3)C2)c1OC | 2.96%
11 | O=C(NCc1ccccc1Cl)C(=O)NCC1CCCN1S(=O)(=O)c1cccs1 (stereo unspecified) | -2.08%
12 | COC(=O)c1ccc(CNC(=O)C2CCC(=O)N(Cc3ccccn3)C2)cc1 (stereo unspecified) | 13.8% (active)
13 | COCc1c(C(=O)OCc2c(C)noc2C)oc2ccccc12 | -3.78%
14 | CCOc1ccc(S(=O)(=O)Nc2cccc(C(=O)NCC3(N4CCCCC4)CCCCC3)c2)cc1 | -3.09%
15 | c1ccc2c(c1)OCC(c1nn3cnnc3s1)O2 (stereo unspecified) | 13.1%
16 | O=C1c2cccc3cc(Br)cc(c23)C(=O)N1Nc1ccccc1 | 21.6% (active)
17 | Cc1cc(C)c(S(=O)(=O)Nc2c(C)n(C)n(-c3ccccc3)c2=O)cc1[N+](=O)[O-] | -0.44%
18 | Cc1cc(=O)oc2c(C(=O)c3ccccc3)c(OCC(N)=O)ccc12 | -2.31%
19 | O=C(NC1CCCC1)C(c1ccc(N2CCOCC2)cc1)N(C(=O)c1ccco1)c1ccccc1F (stereo unspecified) | -4.93%
20 | Cn1c(NC(=O)c2ccco2)c(-c2ccccc2Cl)c(=O)c2ccccc21 | 31% (active)
21 | COC(=O)[C@]12CCCCC=C1N(Cc1ccc3c(c1)OCO3)C(=O)[C@H](CC(=O)NCc1cccs1)C2 | -4.76%
